13 molecules from PubChem BioAssay (NCI) can be followed below.

Structures are written as SMILES. The panel holds about 83,000 compounds, 20% with a hit somewhere; the sample as a whole holds those more often.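 Single-concentration screen, 48 h exposure, 96-well plates. Endpoint: percent growth. Below 10 = active.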 Values without a mark were called inactive. Active and inactive are the calls of the source.

In the experiment the test system is MDA-MB-468 breast. Nature of the experiment: NCI-60 one-dose screen, 48 h (100 = growth as untreated, 0 = no growth, -100 = all killed). The conditions noted are these: 10 µM unless noted.
Turning to `COC(=O)/C=C/c1c(C2(C)NC(=O)c3ccccc3N2)c(=O)oc2ccc(Cl)cc12` (stereo not drawn), the growth was 88.7%. The result for `CC(=O)c1ccc2c(ccc3ccccc32)c1` reads 95.5%; that for `O=C(Nc1cccc(Cn2c(=O)[nH]c3ccc(Oc4ncccn4)cc3c2=O)c1)c1cccc(Cl)c1`, 18.6%; that for `COc1ccc2c(c1)c1nc3cc(C)c(C)cc3nc1n2CCN(C)C`, -2.58% (active). The figure for `O=C(O)c1ccccc1C(=O)c1cccc2c(F)cccc12` is 104%.

On to `CN(N)c1nc2sc3c(c2c(=O)[nH]1)CCCC3`, for which the growth was 113%. The figure for `CC1=C(C(=O)n2c3ccccc3c3ccccc32)C(c2cccc([N+](=O)[O-])c2)C(C(=O)n2c3ccccc3c3ccccc32)=C(C)N1` is 118%; for `CC1O[C@@H](OC2[C@H](OC(=O)/C=C/c3ccc(O)c(O)c3)C(COC3O[C@H](C)C(O)C(O)[C@@H]3O)O[C@@H](OCCc3ccc(O)c(O)c3)[C@H]2O)[C@@H](O)C(O)[C@H]1O` (stereo partly drawn) it is 106%; for `COC(=O)c1cc2cc(-c3ccc(OC)cc3)cnc2[nH]1` it is 17.4%.

With `CCN1C2=C(SC(=S)C1=C1SC(C(=O)OC)=C(C(=O)OC)S1)SC(=Nc1ccc(OC)cc1)C2=O`, the growth is -78% (active). The result for `CCN(CC)c1ccc(/C=N\NC(=O)c2cccc(Nc3ccnc(C(F)(F)F)c3)c2)c(O)c1` reads 24.6%; that for `Cc1ccc(-c2cnc3sc4ccc(Cl)cc4n23)cc1`, 103%. In the case of `N#CC1=C(c2ccccc2)Nc2c(c(-c3ccc(Cl)cc3)nn2-c2ccccc2)C12C(=O)Nc1ccc(Cl)cc12` (stereo not drawn), the growth is 70%.
